Data taken from publication PMC4336329 (PLoS ONE, 2015).
Screen size: about 310,000 compounds; about 14,000 (4.5%) showed an effect of 50% or more. Effects have a minus sign here. Only a selection was taken, and strong results are over-represented in it overall.

target: human ether-à-go-go-related gene (hERG) potassium channel (human, UniProt Q12809); experiment: primary screen, population patch clamp on CHO cells stably expressing hERG; higher = less effect of the substance
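Note: peak tail current of the secondary pulse compared with the same well before compound.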

Sequence of human ether-à-go-go-related gene (hERG) potassium channel (Q12809 whole entry, looked up): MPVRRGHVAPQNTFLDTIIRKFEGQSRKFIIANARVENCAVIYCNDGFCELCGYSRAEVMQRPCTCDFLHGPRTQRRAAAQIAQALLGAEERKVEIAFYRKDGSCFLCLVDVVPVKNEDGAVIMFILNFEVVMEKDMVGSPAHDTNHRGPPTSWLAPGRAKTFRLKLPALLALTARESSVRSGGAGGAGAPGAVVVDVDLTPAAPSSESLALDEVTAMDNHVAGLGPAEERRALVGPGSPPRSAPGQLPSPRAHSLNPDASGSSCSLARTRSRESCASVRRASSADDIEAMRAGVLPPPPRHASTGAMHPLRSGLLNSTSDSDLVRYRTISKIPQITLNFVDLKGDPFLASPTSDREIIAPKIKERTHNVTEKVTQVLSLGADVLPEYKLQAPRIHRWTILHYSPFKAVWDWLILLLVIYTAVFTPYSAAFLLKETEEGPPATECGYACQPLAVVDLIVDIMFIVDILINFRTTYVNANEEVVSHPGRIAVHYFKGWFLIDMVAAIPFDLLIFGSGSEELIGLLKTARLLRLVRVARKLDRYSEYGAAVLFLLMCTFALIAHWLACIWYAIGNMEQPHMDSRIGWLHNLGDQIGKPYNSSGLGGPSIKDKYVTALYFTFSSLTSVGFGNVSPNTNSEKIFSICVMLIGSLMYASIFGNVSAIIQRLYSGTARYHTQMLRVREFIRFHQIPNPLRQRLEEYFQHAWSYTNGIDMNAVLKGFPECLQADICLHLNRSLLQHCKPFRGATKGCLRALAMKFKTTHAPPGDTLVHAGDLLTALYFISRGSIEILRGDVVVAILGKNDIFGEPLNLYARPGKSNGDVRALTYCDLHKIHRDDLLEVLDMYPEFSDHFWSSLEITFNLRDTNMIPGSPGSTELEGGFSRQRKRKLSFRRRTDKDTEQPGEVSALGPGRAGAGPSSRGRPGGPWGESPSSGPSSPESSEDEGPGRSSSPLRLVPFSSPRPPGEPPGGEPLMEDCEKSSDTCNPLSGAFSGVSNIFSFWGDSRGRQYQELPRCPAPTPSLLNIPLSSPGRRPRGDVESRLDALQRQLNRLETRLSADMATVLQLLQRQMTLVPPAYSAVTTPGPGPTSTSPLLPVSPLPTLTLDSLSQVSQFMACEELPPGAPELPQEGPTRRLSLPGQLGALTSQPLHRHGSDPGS

Compound	hERG current change (%, negative = inhibition) at 10uM [%]
CC12CC[C@H]3[C@@H](CCC4(O)C[C@H](O)CCC34/C=N/NC(=O)c3ccccc3Cl)C1(O)CCC2C1=CC(=O)OC1 (stereo partly shown)	9.69
Cc1ccc(N2CCN(CCc3nc4cc(NS(C)(=O)=O)ccc4n3C)CC2)cc1	-59.8
Cc1nc(N2CCN(C(=O)c3ccco3)CC2)c(C#N)c2c1CCCC2	3.21
CCOC(=O)C1(C)C=C(Nc2ccccc2)C(=O)N1c1ccccc1 (stereo not shown)	25.7
O=C(Nc1ccc(O)cc1)C1CCCO1 (stereo not shown)	16.4
OCC1(Cc2ccccc2F)CCCN(Cc2c(F)ccc(F)c2F)C1 (stereo not shown)	-55.5
COc1ccc(N2CCN(C(=O)CSc3nnnn3C3CC3)CC2)cc1	-13.6
COc1cccc(OCc2cc(C(=O)N3CCN(C(=O)c4ccco4)CC3)no2)c1	-51.7
CCCCNc1nc2c(c(=O)n(C)c(=O)n2C)n1CCC	9.61
COc1cc(OC)nc(NC2OC(=O)c3ccccc32)n1 (stereo not shown)	0.248
CCc1cc(C(=O)c2ccc(OC)cc2)c(N)s1	-12.7
Cc1ccc(C)c(NC(=S)N2CCCCCC2)c1	0.578
CS(=O)(=O)Nc1ccc(C2=NN(C(=O)c3ccco3)C(c3cccc(F)c3)C2)cc1 (stereo not shown)	-78.3
Cc1ccc(NCc2nnc(SCC(=O)Nc3nnc(C)s3)n2C)cc1	-1.72
CCn1c(-c2ccc([N+](=O)[O-])cc2)n[nH]c1=S	9.07
O=C(CCl)N1N=C(c2ccco2)CC1c1ccco1 (stereo not shown)	14
CCN(CC)CCN=Cc1c(O)n(Cc2ccccc2)c(=O)[nH]c1=O [14739636]	-31.3
CCCN(CCC)CC(C)(C)NS(=O)(=O)c1ccc(Cl)cc1	-17.1
Cl.Fc1ccc2c(c1)nnn2C1CCN(Cc2nnnn2CCc2ccccc2)CC1	-61.3
c1ccc(CN2CCC(N3CCN(Cc4ccc5c(c4)OCO5)CC3)CC2)cc1	-39.8
O=c1c2c3c(sc2nc2n1N=C(c1cccs1)CS2)CCCC3	5.12
O=C(Cc1ccsc1)N1CCc2c([nH]c3ccccc23)C1c1ccccn1 (stereo not shown)	4.87

Compound	hERG current change (%, negative = inhibition) at 10uM [%]
O=C(C1CCCN(CCCc2ccccc2)C1)N1CCCCC1 (stereo not shown)	-38.8
CCOC(=O)CC(NC(=O)c1cc2cccc(OC)c2oc1=O)c1cccc([N+](=O)[O-])c1 (stereo not shown)	-23
CCCC(=O)c1ccc(-c2ccccc2)cc1	-4.95
Cc1ccc(OCC(=O)N2CCC(C)CC2)c([N+](=O)[O-])n1	-7.74
COC(=O)c1cccc(S(=O)(=O)N2CCC(n3nnc4cc(F)ccc43)CC2)c1	-34.3
COc1cccc(C2(C)NC(=O)N(CC(=O)c3cc(C)n(C4CC4)c3C)C2=O)c1 (stereo not shown)	-35.8
CCc1ccc(Sc2cc(C(=O)NCCN3CCOCC3)c3ccccc3n2)cc1	-56.2
CN1CCc2c(sc3c2c(NCc2ccco2)nc2nnnn23)C1	-71.8
CCCCn1c(=O)[nH]c(=O)c2c1nc(-c1ccc(OC(F)F)c(OC)c1)n2C	17.1
Cc1ccc(-c2c[n+]3c(n2-c2ccccc2)CCC3)cc1.[Br-]	-48.9
COc1ccc(NC(=O)Cn2nnc(-c3ccccc3NC(=O)c3ccco3)n2)cc1	-12.8
CC(C(=O)Nc1ccc(Cl)cc1)N(C)Cc1cccs1 (stereo not shown)	-15
Cc1ccc(Cl)cc1NC(=O)CN1CCOCC1	-0.857
CCOC(=O)N1CCN(C(=O)Cn2cc3c(n2)CCCC3)CC1	-72.4
Cc1cccc(CSCCNC(=O)CSCc2ccc([N+](=O)[O-])cc2)c1	-47.8
Cc1cc(NC(=O)CSc2nc(CC(C)(C)C)nc3c2c(=O)n(C)c(=O)n3C)no1	4.05
Cn1ncc(Br)c1C(=O)N1CCCC1	19
O=C(c1ccc(Cl)cc1)c1cc([N+](=O)[O-])ccc1N1CCOCC1	-32.4
CCCn1nnc(NC(=O)c2ccc(Cl)cc2Cl)n1	2.23
CCCCc1nc(N2CCNCC2)c(C#N)c2c1CSC(C)(C)C2	-64.7
O=C(CCS(=O)(=O)Cc1ccccc1)N1CCN(c2ccccc2)CC1	-7.79
CCCCc1ccc(NC(=O)OC)cc1	-9.08

Compound	hERG current change (%, negative = inhibition) at 10uM [%]
CCOc1ccccc1CN1CCN(Cc2[nH]c3ccccc3c2C)CC1CCO (stereo not shown)	-62.3
CCC(=O)Nc1ccc(N/C(N)=N/c2nc(C)cc(C)n2)cc1	-4.25
Cc1ccc(/C=N/NC(=O)c2cc(-c3cccnc3)nc3ccccc23)cc1	-5.06
Cn1nc(-c2ccccc2F)c2cc(C(=O)N3CCN(C(=O)c4ccco4)CC3)sc21	-57.2
C/C(=N/Nc1ccnc2cc(Cl)ccc12)c1ccc(O)cc1	-6.2
CCn1cc(C(=O)NC2CCCCC2)c(=O)c2cc(S(=O)(=O)N(C)C)ccc21	2.38
Cc1ccccc1C(=O)N1CCC(C(=O)N2CCCc3ccccc32)CC1	-1.08
Cc1cc(C)c(C(=O)OCC(=O)NC(=O)c2ccccc2)c(C)c1	11.9
O=C(CN1CCN(S(=O)(=O)N2CCCCCC2)CC1)Nc1ccc(Br)cc1	-74.3
CC(C)(C)c1ccc(C(=O)NCCN2CCOCC2)cc1	1.01
CCOC(=O)c1c(NC(=O)Cn2nc(C(F)(F)F)cc2C)sc2c1CCC2	-4.65
COCCCn1c(=N)c(C(N)=S)cc2c(=O)n3cccc(C)c3nc21	-84.3
O=C(NCc1ccco1)C1CC(=O)N(c2ccc(Cl)cc2)C1 (stereo not shown)	-6.16
COc1ccc(-c2csc(COC(=O)C(C)(C)C)n2)cc1	18
CN1CCN(c2ccccc2NC(=O)c2cccc([N+](=O)[O-])c2)CC1	-80.1
COc1ccc(C(=O)N(C)Cc2cnn(Cc3ccccc3)c2)cc1S(=O)(=O)N1CCOCC1	-27
N#CCCn1[nH]c(-c2ccccc2)cc1=O	5.16
COc1ccc(C(c2nnnn2Cc2ccccc2)N2CCN(c3nc4ccccc4s3)CC2)cc1OC.Cl (stereo not shown)	-58.4
CN1CCN(S(=O)(=O)c2ccc(CNC(=O)c3ccccc3)s2)CC1	23.1
Cc1nc(N2CCN(C(=O)c3ccco3)CC2)c2oc3ccccc3c2n1.Cl	-54.8
